Reference: PubChem BioAssay AID504332 (National Center for Advancing Translational Sciences (NCATS), 2011)
Where “and” joins values, the source holds several entries; their conditions need not be identical. Equal values may be shown once. The whole screen tested about 350,000 compounds, of which about 31,000 (8.9%) were called active. Inconclusive results (about 15%) are left out. The call rests on the fitted dose curve; in most records, active means well fitted inhibition curve with a large enough effect; inconclusive means small, poorly fitted or top-dose-only effect; inactive means no such curve, though single readings can be large or run the other way. Only a selection was taken, and actives are over-represented in it overall. A structure can be active in one record and inactive in another.

The compounds below were run against Histone-lysine N-methyltransferase EHMT2 (Homo sapiens) (UniProt Q96KQ7) (assay: qHTS Assay for Inhibitors of Histone Lysine Methyltransferase G9a). Details: G9a H3K9 monomethylation, AlphaScreen, 2 h; series mostly up to 59 µM.
Histone-lysine N-methyltransferase EHMT2 (Homo sapiens), sequence (Q96KQ7 913-1193 limits assumed): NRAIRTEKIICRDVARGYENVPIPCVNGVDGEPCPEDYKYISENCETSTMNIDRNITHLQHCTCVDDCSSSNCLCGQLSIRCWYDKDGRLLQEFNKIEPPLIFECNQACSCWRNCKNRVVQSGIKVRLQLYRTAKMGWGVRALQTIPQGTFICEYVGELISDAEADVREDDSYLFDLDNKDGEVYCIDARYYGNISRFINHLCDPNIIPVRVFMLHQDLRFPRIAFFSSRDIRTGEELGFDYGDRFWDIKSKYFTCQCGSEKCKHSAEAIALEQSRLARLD
Summary of the method: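 Methyltransferase reactions run at room temperature for 2 h (20 nM enzyme, 500 nM biotin-H3K9 peptide, 20 uM SAM) after a 15 min compound preincubation; product detected by AlphaScreen beads and anti-H3K9me1 antibody.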
Further: nearly all actives have a fitted effect of over 75% in size.
On the % scale 0 is the no-effect control and ±100 the full control effect; potency means the concentration at half of the fitted maximal effect.

activity, negative = inhibition, inactive:
CC(=O)Nc1cccc(C(=O)OCC(=O)Nc2nnc(-c3ccccc3)o2)c1 -0.909% [at 102 µM]
O=C(NC1CCCCCCC1)c1cccs1 6.94% [at 102 µM]
Cc1ccc(-n2ncc3c2CCCC3NC(=O)c2cnccn2)cc1C (stereo not drawn) -6.28% [at 0.501 µM]
CCNC(=O)N1c2ccccc2Sc2ccccc21 34.9% [at 102 µM]
CCn1c(=O)c2ccccc2n(CC(=O)N2CCCc3ccccc32)c1=O -7.66% [at 0.501 µM]
COc1ccc(-c2cc3ncccc3cn2)cc1 -3.56% [at 0.501 µM]
Cc1c(C(=O)NNC(=O)c2ccncc2)oc2ccccc12 1.49% [at 12.7 µM]
Cc1ccc(S(=O)(=O)N2CCN(C(=O)CSc3cc(C)ccc3C)CC2)c(C)c1 39.7% [at 102 µM]
O=C(c1ccncc1)N1CCN(c2ccc3ccccc3n2)CC1 25% [at 12.7 µM]
Cc1ccc(CNC(=O)c2cccc3c2C(=O)c2ccc(N4CCC(C)CC4)cc2S3(=O)=O)cc1 6.64% [at 0.501 µM]
Cc1cc(C)c(NC(=O)CN2CCCCCC2)c(C)c1 41.6% [at 0.501 µM]
COc1ccc(CCNC(=O)CCc2ccccc2O)cc1OC 7.03% [at 0.501 µM]
O=C(Cc1ccc(S(=O)(=O)N2CCOCC2)s1)N1CCN(c2ccc(C(F)(F)F)cc2[N+](=O)[O-])CC1 5.52% [at 0.501 µM]
COc1ccccc1OCCOc1ccc(/C=N/n2cnnc2)cc1 -8.1% [at 12.7 µM]
O=C(NNC(=O)c1cc(-c2ccccc2Cl)nc2ccccc12)c1csc(N2CCOCC2)n1 10% [at 2.33 µM]
COc1ccc(NC(=O)CSc2nnc(Cc3ccccc3)c(=O)n2N)cc1 -45.5% [at 102 µM]

Potency, inactive and 22.4 µM (active):
C[N+](C)(CCCCCC[N+](C)(C)CCCN1C(=O)c2cccc3cccc(c23)C1=O)CCCN1C(=O)c2cccc3cccc(c23)C1=O

Potency, inactive:
COc1ccc(CN2CCCC(CNC(=O)c3ccc(F)cc3)C2)cc1OC (stereo not drawn)
Cc1ccc2c(c1)N(CC(=O)NCCc1ccc(Cl)cc1)C(=O)c1cccnc1O2
CC(=O)N1c2ccc(S(=O)(=O)N3CCCCCC3)cc2CC1C(=O)NCc1ccccc1C (stereo not drawn)
COc1cccc2cc(-c3nc(Cl)c4c5c(sc4n3)CC(C)CC5)c(=O)oc12 (stereo not drawn)
CN(C)c1ccc(/C=N\S(=O)(=O)c2ccccc2)cc1
COC(=O)CN1C(=O)[C@H]2[C@@H](C3CC3)N3C(=O)CN(Cc4ccc(-c5ccccc5)cc4)C(=O)[C@@]3(Cc3ccccc3)[C@H]2C1=O
CCCN(CCC)S(=O)(=O)c1ccc(C(=O)Nc2sc3c(c2C(=O)OC)CCN(CC)C3)cc1
CN(CC(=O)Nc1cccc(F)c1)C(=O)CC1CCCC1
CCOC(=O)CSc1nccc(N(C)C)c1C#N
COC(=O)C1(C)NC(c2ccc(C)cc2)C2C(=O)N(c3ccc(F)cc3)C(=O)C21 (stereo not drawn)
Cn1c(N)cc(-c2ccc(F)cc2)c(C#N)c1=O
CCNC(=S)NNC(=O)C1CCN(Cc2ccccc2)CC1
COCCn1nnnc1C(c1ccccc1Cl)N1CCN(c2ccccc2OC)CC1 (stereo not drawn)
O=C(CCn1c(=O)c2sccc2n(Cc2ccc(F)cc2)c1=O)NCc1ccc2c(c1)OCO2
CCOc1ccc(NC(=O)CN2CCN(CC(=O)Nc3ccc(OC)cc3)CC2)cc1
Cc1cc(NCc2ccco2)n2c(nc3ccccc32)c1C#N
Cc1csc2nc(O)c(C(=O)NCCN3CCOCC3)c(=O)n12
CCOC(=O)Cc1ccc(NC(=O)Nc2c[nH]c(=O)[nH]c2=O)cc1
O=C1CC(c2ccccc2)C(=O)N1c1cccc(O)c1 (stereo not drawn)
O=C(NNC(=O)C1CCCC1)c1ccc(F)cc1
CC(=O)NC(CC(=O)O)c1ccc(F)cc1 (stereo not drawn)
O=C(C[n+]1cc(-c2ccc(Cl)c(Cl)c2)n2c1CCC2)c1cccs1
CC(=O)N1CCc2cc(Br)cc(S(=O)(=O)CCC(=O)NCCc3ccc(Cl)cc3)c21
Cc1ccccc1NC(=O)Cc1nc(COC(=O)c2cccnc2Cl)cs1
O=C(Nc1nnc(C2CC(=O)N(c3ccc(Cl)cc3)C2)s1)c1ccco1 (stereo not drawn)
O=C(Nc1cccnc1Cl)c1cc(-c2ccccc2O)on1
Cc1cccc(NC(=O)c2nnn(CC(=O)Nc3ccc(C(C)C)cc3)c2N)c1C
CC1=Nc2cc(C(=O)N3CCC(C)CC3)ccc2Sc2ccc(Cl)cc21
CCCCCn1c(=O)[nH]c2cc(C(=O)Nc3ccc(F)cc3)ccc2c1=O
COC(=O)c1sc2ncccc2c1-n1c(C)ccc1C
CCn1c(SCC(=O)NC2CC2)nnc1-c1ccncc1
COc1cccc(N2CCN(S(=O)(=O)c3ccc4c(c3)CCCN4C(C)=O)CC2)c1
COCCNC(=S)N(Cc1cccnc1)Cc1ccc(OC)c(OC)c1
CC1CCN(S(=O)(=O)c2ccc3c(c2)N(CC(=O)NCc2ccccc2Cl)C(=O)CO3)CC1
CCOc1ccc(S(=O)(=O)N2CCN(C(=S)NCC3CCCO3)CC2)cc1 (stereo not drawn)
Cc1cccc(NC(=O)c2cccc(S(=O)(=O)N3CCCC3)c2)n1
Cn1ccnc1SCC(=O)Nc1ccc2c(c1)OCCO2
CCC1CCCCN1S(=O)(=O)c1ccc(NC(=O)c2cc(=O)c3ccccc3o2)cc1 (stereo not drawn)
COc1cccc(N2CC(NC(=O)c3ccc4ccccc4c3)CC2=O)c1 (stereo not drawn)
Cc1cc(C(=O)NNC(=O)c2cccc(S(=O)(=O)N3CCOCC3)c2)c2ccccc2n1
COc1cccc(NC(=O)NCCN2CCCCC2)c1
COc1ccccc1-c1cc(C(F)(F)F)nc(S(=O)(=O)CCCC(=O)Nc2ccc(F)cc2F)n1
COc1ccc(NC(=O)COC(=O)Cn2c(C)nc3ccccc32)cc1OC
CCN(CC)c1ccc(/C=N/NC(=O)CNC(=O)c2cccnc2)cc1
CCOC(=O)c1cccc(NC(=O)Cn2cnc3nc4c(cc3c2=O)CCCC4)c1
Cc1ccc(Nc2ccc(C(N)=O)cc2[N+](=O)[O-])cc1
COc1ccccc1C(=O)Nc1c(C(=O)N(C)Cc2ccccc2)sc2nc(C)c(Cl)c(C)c12
Cc1ccc(Oc2c(C(F)(F)F)oc3c(CN4CCCCC4)c(O)ccc3c2=O)cc1
COc1ccc(NC(=O)CCN2CCCC2)c(OC)c1
COc1ccccc1CN1CCC(CNC(=O)c2cnn(-c3cccc(Cl)c3)c2C2CCN(C(=O)OC(C)(C)C)CC2)CC1
COc1ccc(CNc2ncnc3ccccc23)cc1
O=C(Nc1cccc(-c2nc3ccccc3o2)c1)c1cccc(Br)c1
Cc1cccc(NC(=O)c2ccc3nc(C(C)C)oc3c2)c1C
COc1ccc(/C=C2/C(=O)OCc3cc(OC)c(OC)cc32)c(OC)c1
COc1ccc(-c2nc(SCC(=O)N3CCCCC3C)n[nH]2)cc1 (stereo not drawn)
Cc1ccc(-n2c(SCC(=O)c3ccccc3)nc3c([nH]c4ccccc43)c2=O)cc1
O=C(COc1ccc(Cl)cc1)NCCS(=O)(=O)N1CCN(c2ccc(F)cc2)CC1
COc1ccccc1/C=C/C(=O)NC(=S)N1CCOCC1

Potency, active:
O=C1c2cccc3cccc(c23)C(=O)N1CCCCCc1n[nH]c(=S)o1 2.51 µM
Cc1ccc(NC(=S)Nc2ncccc2C)c(C)c1 31.6 µM
CCCCN(C)C(=O)C1CCN(Cc2ccccn2)CC1 5.62 µM
CN1/C(=c2/s/c(=C3/C(=O)N(c4ccccc4)NC3=Nc3ccccc3)n(C)c2=O)C(C)(C)c2ccccc21 10 µM
CC(=O)c1cccc(NC(=S)N2CCN(S(C)(=O)=O)CC2)c1 44.7 µM
COc1cc(Cl)c(C)cc1NC(=O)CSc1nnc(-c2cccnc2)n1Cc1ccco1 39.8 µM
Cc1c2cnn(-c3ccccc3)c(=O)c2c(C)n1CCCC(=O)N1CCN(C)CC1 79.4 µM
Cc1ccccc1-n1nc(C)c2cc(C(=O)NC3CC3)sc21 79.4 µM
CCCC1=Nc2cc(C(=O)NCCN3CCCC3)ccc2Sc2ccccc21 79.4 µM
CNC(=S)NNC(=O)c1sccc1OCc1ccccc1 50.1 µM
Nc1ccc(Nc2ccccc2)cc1 4.47 µM
COc1ccccc1CSc1ncc(-c2ccc([N+](=O)[O-])cc2)[nH]1 8.91 µM
O=C(Oc1ccc([N+](=O)[O-])cc1)c1ccc2ccccc2n1 12.6 µM
Cc1coc2c(O)cc3c(c12)OC1(N2CCCCC2)C(=O)NCCCC31 (stereo not drawn) 7.94 µM
COc1cc(NC(=O)c2noc3c2CSc2ccccc2-3)cc(OC)c1OC 1.78 µM
Oc1ccc(/C=N/N(Cc2ccccc2)c2ccccc2)cc1 39.8 µM
COc1ccc(-c2nc(CS(=O)CC(=O)N3CCc4ccccc4C3)c(C)o2)cc1 (stereo not drawn) 28.2 µM
Cc1oc2cc(Br)c(O)c(Br)c2c1C(=O)c1ccccc1 44.7 µM
